Results as given in PubChem BioAssay (NCI).
About 79,000 compounds went through this panel and 15% of them were active in at least one assay; those are over-represented in the sample as a whole. Activity calls are given as the source filed them. Rule as the data show it: active = growth inhibition above about 70%; inactive = the rest.

Test: NCI Yeast Anticancer Drug Screen. Data for the sgs1 mgt1 strain (AID 161);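 also: 0% = growth of cultures given vehicle only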
Conditions: S. cerevisiae sgs1 mgt1 strain, at 50.0 µM, stronger effect = higher value
Procedure, shortened: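 Inhibition of yeast growth, normalised to vehicle-treated controls, is reported for a strain bearing genetic alterations in DNA damage repair.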

Row | SMILES | growth inhibition
1 | O=C1c2ccc(=O)[nH]c2C(=O)C2CC3=C(CCCC3)CC12 (stereo not given) | 59.5% (inactive)
2 | Cc1cccc(N2CC3CC4C=CC3(C2)O4)c1 (stereo not given) | 4.45% (inactive)
3 | CCOC(=O)C(NC(N)=O)C(=O)OCC | 0.95% (inactive)
4 | CCOc1cc2c(cnc3c4cc(OC)c(OC)cc4ccc23)cc1OC | -13.5% (inactive)
5 | COc1cc(S(N)(=O)=O)c(OC)cc1N | -11.4% (inactive)
6 | O=C(O)C(F)(F)C(F)(F)C(F)(F)C(F)(F)C(=O)O | -37.8% (inactive)
7 | C=C(C)C(=O)O[C@H]1C[C@@]23O[C@@H]2CCC(=C[C@H]2OC(=O)C(=C)[C@H]12)COC3O (stereo not given in full) | 14.8% (inactive)
8 | CCCCCCCCCCCCCCCCCCNc1ccccc1 | 12.2% (inactive)
9 | Cc1ccc(S(=O)(=O)OC2C3OC(C)(C)OC3OC2C2CSC(=S=O)S2)cc1 (stereo not given) | 21.8% (inactive)
10 | CNC(=O)c1ccccc1O | 5.65% (inactive)
11 | O=c1[nH]c(-c2ccccc2N=NN2CCCCC2)nc2ccccc12 | -2.6% (inactive)
12 | Cc1nc2ccccc2c(=O)n1C | 10.7% (inactive)
13 | Cc1cc2c(c(N)c1C)C(=O)c1ccccc1C2=O | 31.7% (inactive)
14 | CCCCCCCCCCCCCCCCC(CCCCCCCCCCCCCCCC)c1ccccc1 | 13.4% (inactive)
15 | NCCN.O=C([O-])CN1CCOCC1.[OH-].[Pt+4] | -29.9% (inactive)
16 | C1=Nc2ccccc2/C1=C/C=C/c1ccccc1 | 28.3% (inactive)
17 | COC(=O)c1cccc(Cl)c1C(=O)c1ccc(C)cc1C | -9.1% (inactive)
18 | O=C(Nc1ncnc2c1ncn2C1OC(COC(=O)c2ccccc2)C(OC(=O)c2ccccc2)C1OC(=O)c1ccccc1)c1ccccc1 (stereo not given) | -1.25% (inactive)
19 | C=C(C)C(=O)OCCOCC(CC)CCCC (stereo not given) | -5% (inactive)
20 | CCC(C)Nc1ccc(NS(=O)(=O)CCl)cc1 (stereo not given) | 13.3% (inactive)

Row | SMILES | growth inhibition
21 | CN=C(N)SCCCSC(N)=NC | 28% (inactive)
22 | COC(=O)/C=C/C1C2C3(CCC(C)C12C)OCCS3 (stereo not given) | -4.45% (inactive)
23 | Cc1cc2c(=O)cc(-c3ccc(F)cc3)oc2c(C(=O)O)c1C | -5.6% (inactive)
24 | O=NN(CCCl)C(=O)NC1CCC(C(=O)O)CC1 (stereo not given) | -6.65% (inactive)
25 | O=C1C(=O)C(c2ccccc2)(c2ccccc2)C(=O)N1c1ccccc1 | 0.9% (inactive)
26 | Cc1c(NC(C)C)ccc(NC(C)C)c1C | 26.3% (inactive)
27 | COc1ccc2oc(=O)c(CC=C(C)C)c(O)c2c1C | -1.65% (inactive)
28 | Clc1cc(Cl)c(Cl)c(Cl)c1Cl | -0.15% (inactive)
29 | O=C(O)C1C2CCC(O2)C1C(=O)Nc1cccc2cccnc12 (stereo not given) | -10.2% (inactive)
30 | COc1cccc(/C=C2\S/C(=N/Nc3nc(C)c(C)s3)NC2=O)c1O | 20.8% (inactive)
31 | CCc1cc2c(cc1C(=O)/C=C\c1cccc3ccccc13)C(C)(C)CCC2(C)C | 8.15% (inactive)
32 | O=[N+]([O-])c1ccc(Oc2ccc(Cl)cc2)cc1 | 14.6% (inactive)
33 | CC12CCC3C(CCC4CCCCC43C)C1CCC2CO (stereo not given) | 17.8% (inactive)
34 | CCCCSc1nc2c(=O)n(C)c(=O)n(C)c2n1C | 10.8% (inactive)
35 | CCC1CC(=O)NC(=O)NC1=O (stereo not given) | -3.75% (inactive)
36 | Cc1cc(Cl)ccc1C1OC(=O)c2c1ccc1ccccc21 (stereo not given) | -6.25% (inactive)
37 | Nc1ccc2ccccc2c1C(=O)c1ccccc1 | -15.2% (inactive)
38 | O=C(O)C1CCCN1/N=C/c1cccc([N+](=O)[O-])c1 (stereo not given) | 9.1% (inactive)
39 | CC(C)CCOc1ccc(C(N)=S)c2ccccc12 | 96.4% (active)
40 | O=C(O)CC1CCC(CC(=O)O)CC1 (stereo not given) | -5.25% (inactive)

Test: NCI Yeast Anticancer Drug Screen. Data for the cln2 rad14 strain (AID 165);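 also: 0% = growth equal to vehicle treated cultures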
Conditions: S. cerevisiae cln2 rad14 strain, at 50.0 µM, stronger effect = higher value
Procedure, shortened: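 Each compound was tested on cln2 rad14 yeast. Inhibition of growth was calculated against vehicle-exposed controls.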

Row | SMILES | growth inhibition
41 | O=C1c2ccc(=O)[nH]c2C(=O)C2CC3=C(CCCC3)CC12 (stereo not given) | -71.1% (inactive)
42 | Cc1cccc(N2CC3CC4C=CC3(C2)O4)c1 (stereo not given) | -15.2% (inactive)
43 | CCOC(=O)C(NC(N)=O)C(=O)OCC | -34.7% (inactive)
44 | CCOc1cc2c(cnc3c4cc(OC)c(OC)cc4ccc23)cc1OC | -6.25% (inactive)
45 | COc1cc(S(N)(=O)=O)c(OC)cc1N | 8.8% (inactive)
46 | O=C(O)C(F)(F)C(F)(F)C(F)(F)C(F)(F)C(=O)O | -28.3% (inactive)
47 | C=C(C)C(=O)O[C@H]1C[C@@]23O[C@@H]2CCC(=C[C@H]2OC(=O)C(=C)[C@H]12)COC3O (stereo not given in full) | 9.45% (inactive)
48 | CCCCCCCCCCCCCCCCCCNc1ccccc1 | -29.8% (inactive)
49 | Cc1ccc(S(=O)(=O)OC2C3OC(C)(C)OC3OC2C2CSC(=S=O)S2)cc1 (stereo not given) | 22.2% (inactive)
50 | CNC(=O)c1ccccc1O | 11.3% (inactive)
51 | O=c1[nH]c(-c2ccccc2N=NN2CCCCC2)nc2ccccc12 | -11.8% (inactive)
52 | Cc1nc2ccccc2c(=O)n1C | 2.35% (inactive)
53 | Cc1cc2c(c(N)c1C)C(=O)c1ccccc1C2=O | 10.9% (inactive)
54 | CCCCCCCCCCCCCCCCC(CCCCCCCCCCCCCCCC)c1ccccc1 | -18.1% (inactive)
55 | NCCN.O=C([O-])CN1CCOCC1.[OH-].[Pt+4] | -17.9% (inactive)
56 | C1=Nc2ccccc2/C1=C/C=C/c1ccccc1 | 10.2% (inactive)
57 | COC(=O)c1cccc(Cl)c1C(=O)c1ccc(C)cc1C | -52.9% (inactive)
58 | O=C(Nc1ncnc2c1ncn2C1OC(COC(=O)c2ccccc2)C(OC(=O)c2ccccc2)C1OC(=O)c1ccccc1)c1ccccc1 (stereo not given) | 10.8% (inactive)
59 | C=C(C)C(=O)OCCOCC(CC)CCCC (stereo not given) | -0.3% (inactive)
60 | CCC(C)Nc1ccc(NS(=O)(=O)CCl)cc1 (stereo not given) | 4.25% (inactive)

Row | SMILES | growth inhibition
61 | CN=C(N)SCCCSC(N)=NC | 30.7% (inactive)
62 | COC(=O)/C=C/C1C2C3(CCC(C)C12C)OCCS3 (stereo not given) | -5.3% (inactive)
63 | Cc1cc2c(=O)cc(-c3ccc(F)cc3)oc2c(C(=O)O)c1C | 17.4% (inactive)
64 | O=NN(CCCl)C(=O)NC1CCC(C(=O)O)CC1 (stereo not given) | -7.8% (inactive)
65 | O=C1C(=O)C(c2ccccc2)(c2ccccc2)C(=O)N1c1ccccc1 | 49.6% (inactive)
66 | Cc1c(NC(C)C)ccc(NC(C)C)c1C | 17% (inactive)
67 | COc1ccc2oc(=O)c(CC=C(C)C)c(O)c2c1C | -10.9% (inactive)
68 | Clc1cc(Cl)c(Cl)c(Cl)c1Cl | 12.8% (inactive)
69 | O=C(O)C1C2CCC(O2)C1C(=O)Nc1cccc2cccnc12 (stereo not given) | -1.15% (inactive)
70 | COc1cccc(/C=C2\S/C(=N/Nc3nc(C)c(C)s3)NC2=O)c1O | 18% (inactive)
71 | CCc1cc2c(cc1C(=O)/C=C\c1cccc3ccccc13)C(C)(C)CCC2(C)C | -20.1% (inactive)
72 | O=[N+]([O-])c1ccc(Oc2ccc(Cl)cc2)cc1 | 2.1% (inactive)
73 | CC12CCC3C(CCC4CCCCC43C)C1CCC2CO (stereo not given) | -11.3% (inactive)
74 | CCCCSc1nc2c(=O)n(C)c(=O)n(C)c2n1C | -5.7% (inactive)
75 | CCC1CC(=O)NC(=O)NC1=O (stereo not given) | 12.1% (inactive)
76 | Cc1cc(Cl)ccc1C1OC(=O)c2c1ccc1ccccc21 (stereo not given) | 15.6% (inactive)
77 | Nc1ccc2ccccc2c1C(=O)c1ccccc1 | 37.1% (inactive)
78 | O=C(O)C1CCCN1/N=C/c1cccc([N+](=O)[O-])c1 (stereo not given) | -5.4% (inactive)
79 | CC(C)CCOc1ccc(C(N)=S)c2ccccc12 | 68.5% (inactive)
80 | O=C(O)CC1CCC(CC(=O)O)CC1 (stereo not given) | -40.9% (inactive)
